Screening data from PubChem.
This excerpt belongs to a sample that is enriched for hits.
EZH2 inh = blocks human EZH2/PRC2 H3K27 methylation. 57,000 tested, 0.35% active. DELFIA TRF, 1 h. inhibition, % at 12.5 µM. AID 651548. Q15910;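 active = mean inhibition of replicates at least 50% and every single replicate also reaching 50%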;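 note: dimethyl H3K27 on biotinylated H3 21-44 peptide detected by antibody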
Target sequence (Q15910 whole entry, looked up): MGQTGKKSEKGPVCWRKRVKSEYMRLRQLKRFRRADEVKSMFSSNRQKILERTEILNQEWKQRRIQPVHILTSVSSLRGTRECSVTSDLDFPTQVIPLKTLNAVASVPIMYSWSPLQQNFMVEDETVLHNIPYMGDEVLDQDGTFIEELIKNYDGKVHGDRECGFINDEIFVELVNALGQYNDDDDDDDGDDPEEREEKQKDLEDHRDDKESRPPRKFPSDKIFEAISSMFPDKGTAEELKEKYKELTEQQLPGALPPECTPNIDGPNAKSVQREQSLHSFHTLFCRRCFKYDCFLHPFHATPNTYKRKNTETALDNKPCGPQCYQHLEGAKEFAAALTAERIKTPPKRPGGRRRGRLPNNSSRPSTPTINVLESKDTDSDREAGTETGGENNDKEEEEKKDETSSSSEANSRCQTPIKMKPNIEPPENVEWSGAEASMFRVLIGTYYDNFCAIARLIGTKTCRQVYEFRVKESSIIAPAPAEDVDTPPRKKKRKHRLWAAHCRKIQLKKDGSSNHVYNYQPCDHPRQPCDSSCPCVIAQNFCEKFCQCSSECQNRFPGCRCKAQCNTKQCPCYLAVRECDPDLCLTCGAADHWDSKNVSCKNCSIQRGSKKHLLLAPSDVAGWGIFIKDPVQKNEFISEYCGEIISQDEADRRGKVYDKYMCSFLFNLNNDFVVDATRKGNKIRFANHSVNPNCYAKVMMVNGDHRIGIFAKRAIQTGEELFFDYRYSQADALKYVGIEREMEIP
Each line names hits and unclear results; the compound was inactive in the other large screens.

O=C(O)CCCCCCC(=O)N/N=C/c1ccc(N(c2ccccc2)c2ccccc2)cc1	EZH2 inh 63
O=c1c(-c2ccccc2)[n+]([O-])c2ccccc2n1OCc1ccccc1	none
O=C(NO)c1cccc(C(=O)N/N=C/c2ccc(O)cc2O)c1	none
O=c1c(O)c(-c2ccccc2)oc2cc(O)cc(O)c12	none
O=C(O)c1cccc(CSc2nc(-c3ccc(Cl)cc3)cc(C(F)(F)F)n2)c1	EZH2 inh 50
O=C(COc1ccc([N+](=O)[O-])cc1)Nc1ccc(Cl)c(-c2nc3ccccc3s2)c1	none
O=c1c(O)c(-c2cc(O)c(O)c(O)c2)oc2cc(O)cc(O)c12	EZH2 inh 93
CC1(OC(=O)/C=C/c2ccccc2)CC(O)C2C=COC(OC3OC(CO)C(O)C(O)C3O)C21 (centres undefined)	none
CCCC#Cc1cnc2c(c1)C(=O)N([C@H](C)CO)C[C@H](C)[C@@H](CN(C)C(=O)CN1CCOCC1)O2	none
COc1ccc(NC(=O)CSc2nnc(C)c(=O)[nH]2)cc1Cl	none
CN(C)CCNc1nc2c(c(=O)n(C)c(=O)n2C)n1Cc1ccccc1F	none
CCOC(=O)c1c(-c2ccc(C)cc2)csc1NC(=O)c1cccc(OC(C)=O)c1	none
O=S(=O)(NCc1ccccn1)c1cc(Cl)c(Cl)cc1Cl	none
COC(=O)c1ccccc1NC(=O)c1cc(-c2ccccn2)nc2c(C)c(Cl)ccc12	none
O=C(CSc1nnnn1-c1ccc(O)cc1)Nc1ccc(F)cc1	none
C/C(=C/C(=O)O)CCC1C(C)CCC2C(C)(C=O)C(O)CCC12C (centres undefined)	none
COc1ccc(NC(=O)CSc2nnc(N)s2)cc1Cl	none
CCn1c(SCC(=O)Nc2ccc(Br)cc2F)nnc1-c1ccccc1Cl	none
O=C1c2c(O)cc(O)cc2O[C@H](c2ccccc2)[C@H]1O	none
C[C@@H]1CC[C@@]23CCC4(C)[C@@](C=CC5[C@@]6(C)CC[C@H](O)C(C)(C)C6CC[C@]54C)(OC2=O)C3[C@H]1C (some centres undefined)	none
CN(C(=S)Nc1ccccc1)C1CCC(C2OCCO2)CC1O (centres undefined)	none
Cc1ccc(S(=O)(=O)N[C@H](C(=O)NCCn2cc(C(=O)NO)nn2)C(C)C)cc1	none
C=C[C@H]1[C@H](O[C@@H]2O[C@H](CO)[C@@H](O)[C@H](O)[C@H]2O)OC=C(C(=O)OC)[C@H]1C[C@@H]1N[C@H](C(=O)O)Cc2c1[nH]c1ccccc21	EZH2 inh 98
O=C(NO)c1cccc(C(=O)N/N=C/c2ccc(O)c3ccccc23)c1	none
COC(=O)CCCCCCC(=O)N/N=C/c1ccc(-c2ccccc2)c(F)c1	EZH2 inh 60
O=C(O)C1C2C=CC(C2)C1C(=O)Nc1cccc([N+](=O)[O-])c1 (centres undefined)	none
Cc1ccc(-c2ccn(-c3ccc(C)c(Cl)c3)c(=S)n2)cc1	none
Cc1cc(Cl)ccc1OC(C)C(=O)Nc1ccc(C(=O)Nc2ccccc2C(=O)O)cc1 (centres undefined)	EZH2 inh 60
Cc1cc(N)n(-c2ccc(Oc3ccccc3)cc2S(=O)(=O)O)n1	none
COc1cc(CN2CCC(C(=O)NC(C)c3ccc(OC)c(OC)c3)CC2)cc(OC)c1 (centres undefined)	none
CC1=CC(=O)OC1(O)CCC(C)CC(=O)O (centres undefined)	EZH2 inh 100.1
CS(=O)(=O)N(CC(=O)Nc1ccc(C(F)(F)F)cc1)c1ccc(I)cc1	none
O=C1CCCc2c1n(CCN(Cc1ccccc1)Cc1ccccc1)c1ccc(Cl)cc21	none
CC1OC(OCC2OC(OCC3(C)C(O)CCC4(C)C3CCC3(C)C4CCC4C5=CC(C)(C)CCC5(C(=O)O)CCC43C)C(O)C(O)C2O)C(O)C(O)C1O (centres undefined)	none
COc1ccc(OCc2nc3ccccc3n2Cc2c(F)cccc2Cl)cc1	none
O=C(CCCCC(=O)N/N=C/c1ccc(-c2ccccc2)c(F)c1)NO	none
CCCCCCN(CCCCCC)C(=O)Cc1c(-c2ccc(F)cc2)[nH]c2ccccc12	none
CC(C)=CCN(CC#Cc1ccccc1)[C@H](CO)c1ccccc1	EZH2 inh 66
COc1ccccc1NC(=O)CSc1n[nH]c(-c2ccncc2)n1	none
Brc1ccc2nc(NCc3ccccn3)nc(-c3ccccc3)c2c1	none
O=C(O)CCc1ccc(-c2ccc(F)cc2)n1-c1cccc(C(=O)O)c1	none
O=C(CSc1nnc(-c2ccccc2Cl)o1)c1ccc2c(c1)OCCO2	none
COC(=O)C(C(CO)Cc1ccc(O)c(OC)c1)C(O)c1ccc(O)c(OC)c1 (centres undefined)	none
CCCC#Cc1cnc2c(c1)C(=O)N([C@H](C)CO)C[C@H](C)[C@H](CN(C)C(=O)CN1CCOCC1)O2	EZH2 inh 95
CN1CCN(C(CC(=O)Nc2cccc([N+](=O)[O-])c2)C(=O)O)CC1 (centres undefined)	none
COC(=O)C1=CO[C@@H](O[C@@H]2O[C@H](CO)[C@@H](O)[C@H](O)[C@H]2O)[C@@H]2[C@@H]3CN4CCc5c([nH]c6ccccc56)[C@]4(C[C@H]12)O3	EZH2 inh 52
O=C(Nc1sc2c(c1C(=O)NCC1CCCO1)CCCC2)c1ccc(Cl)cc1Cl (centres undefined)	none
N#Cc1c(C(F)(F)F)cc(-c2cccs2)nc1SCC(=O)Nc1c(F)cccc1F	none
COc1c(O)cc2c(=O)oc3c(OC)c(O[C@@H]4OC[C@@H](O)[C@H](O)[C@H]4O)cc4c(=O)oc1c2c34	EZH2 inh 80
Cc1ccc(/C=C/c2ccc(=O)n(Cc3ccccc3Cl)n2)cc1	EZH2 inh 70
C=CCNC(=O)[C@@H]1[C@H]2C(=O)O[C@H](c3ccccc3)[C@H](c3ccccc3)N2[C@H](c2ccccc2OCCO)[C@@]12C(=O)Nc1ccc(C#Cc3ccc(OC)cc3)cc12	none
CC1CC(=O)[C@]2(C)CC[C@]3(C)C(C(=O)C(O)C4[C@@]5(C)CC[C@H](O)C(C)(C(=O)O)C5CC[C@]43C)C2C1C (some centres undefined)	EZH2 inh 70
S=C1NC2=C(C(c3ccccc3)N1)N1CCC2CC1 (centres undefined)	none
CSc1nc(N2CCCCC2)c2c(c1C#N)CCCC2	EZH2 inh 62.6
CC(C)(C)c1ccc(OCC(=O)Nc2ccc(C(=O)Nc3ccccc3C(=O)O)cc2)cc1	EZH2 inh 64
Cc1ccc(F)c(NC(=O)CSc2nnc(C)s2)c1	none
COc1ccc(-c2cc(C(F)(F)F)nc(SCC(=O)Nc3cc(F)ccc3C)n2)cc1OC	none
O=C(O)CCCCCC(=O)N/N=C/c1ccccc1	none
CCOc1ccccc1NC(=O)c1ccsc1NC(=O)c1ccoc1C	none
Cc1cccc(OCC(=O)Nc2cccc(C(=O)Nc3ccccc3C(=O)O)c2)c1	none
C/C=C1\[C@H](O[C@@H]2O[C@H](CO)[C@@H](O)[C@H](O)[C@H]2O)OC=C(C(=O)OC)[C@H]1CC(=O)OC	none
O=P(CCNCc1cccnc1)(c1ccccc1)c1ccccc1	none
O=C1c2c(O)cc(O)cc2OC(c2ccc(O)cc2)C1C1C(=O)c2c(O)cc(O)cc2OC1c1ccc(O)cc1 (centres undefined)	none
COc1ccc(NC(=O)CN(c2ccc(F)c(Cl)c2)S(C)(=O)=O)cc1Cl	none
Cc1ccc2oc(C(=O)Nc3sc4c(c3C(=O)NCc3ccco3)CCC4)c(C)c2c1	none
Cc1cc(Cl)c(S(=O)(=O)Nc2cccc(C(F)(F)F)c2)cc1OCC(N)=O	none
COc1ccc(NC(=O)c2ccc(OC(C)C(=O)O)cc2)cc1Cl (centres undefined)	none
